Assay [1] is described as follows: ATG_M_06_TRANS: Attagene TRANS-FACTORIAL HepG2 Assay for M06 Transcription Factor (Internal Marker) (AID 2282983; active = hit-call score of the fitted dose curve at least 0.9, where 1 is the maximum). The note with it: HepG2 Attagene TRANS M06 internal marker reporter. A digest of the protocol: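 In this multiplexed HepG2 system, compounds are incubated 24 h with cells carrying GAL4-UAS reporter units. Reporter RNA is amplified and resolved by capillary electrophoresis, and induction is scored against DMSO.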

Assay [2] in a line: ATG_M_32_TRANS: Attagene TRANS-FACTORIAL HepG2 Assay for M32 Transcription Factor (Internal Marker) (AID 2282984; active = hit-call score of the fitted dose curve at least 0.9, where 1 is the maximum;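 also: transcript level of a background control reporter unit measured by RT-PCR and capillary electrophoresis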). To be noted: HepG2 Attagene TRANS M32 internal marker reporter. A digest of the protocol: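 Internal background reporter in transfected HepG2: after 24 h chemical exposure, RNA reverse-transcribed, reporter cDNA amplified, fluorescently labelled and HpaI-cut, then sized by capillary electrophoresis. Gain of signal fitted against DMSO control.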

The target in assay [3] is Transcriptional activator Myb (Homo sapiens) (UniProt P10242). In words: ATG_Myb_CIS: Attagene CIS-FACTORIAL HepG2 Assay for human Myeloblastosis (Myb) Proto-Oncogene Transcription Factor (AID 2282986). To be noted: HepG2 Attagene CIS-FACTORIAL Myb reporter transcription; actives raise or lower the signal. A digest of the protocol: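 Reporter mRNA is quantified by RT-PCR and capillary electrophoresis 24 h after dosing HepG2 cells transfected with cis-regulated reporter units, which track endogenous transcription factor activity. Gain and loss of signal are fitted versus DMSO baseline.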
Transcriptional activator Myb (Homo sapiens), sequence (P10242 whole entry, looked up): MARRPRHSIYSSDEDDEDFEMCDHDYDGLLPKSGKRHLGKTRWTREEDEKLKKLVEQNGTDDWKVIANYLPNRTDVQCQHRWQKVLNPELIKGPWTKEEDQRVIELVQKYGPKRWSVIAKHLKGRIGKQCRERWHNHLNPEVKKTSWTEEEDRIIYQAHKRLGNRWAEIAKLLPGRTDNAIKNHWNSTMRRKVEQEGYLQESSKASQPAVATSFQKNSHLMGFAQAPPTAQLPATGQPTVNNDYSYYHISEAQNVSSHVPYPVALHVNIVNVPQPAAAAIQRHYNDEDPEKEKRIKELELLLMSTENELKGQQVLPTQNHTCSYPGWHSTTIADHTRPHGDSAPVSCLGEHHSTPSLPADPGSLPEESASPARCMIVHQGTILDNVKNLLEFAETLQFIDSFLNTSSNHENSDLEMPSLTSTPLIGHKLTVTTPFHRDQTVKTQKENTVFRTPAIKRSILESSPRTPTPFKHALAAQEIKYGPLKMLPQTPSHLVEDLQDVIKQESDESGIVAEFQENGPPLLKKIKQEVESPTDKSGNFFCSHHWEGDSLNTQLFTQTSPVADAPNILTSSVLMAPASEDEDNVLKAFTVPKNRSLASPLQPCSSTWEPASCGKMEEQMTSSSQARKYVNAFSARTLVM

Assay [4] addresses Nuclear respiratory factor 1 (Homo sapiens) (UniProt Q16656). As to the kind of experiment: ATG_NRF1_CIS: Attagene CIS-FACTORIAL HepG2 Assay for human Nuclear Respiratory Factor 1 (NRF1) Orphan Gene (AID 2282987). To be noted: HepG2 NRF1 cis-element reporter, Attagene multiplex; actives raise or lower the signal. A digest of the protocol: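 Endogenous NRF1-driven reporter transcription in transfected HepG2 cells after 24 h treatment. Readout: RT-PCR products, 6-FAM labelled and resolved by capillary electrophoresis; changes fitted both directions relative to DMSO.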

Assay [5] can be described thus: ATG_NFI_CIS: Attagene CIS-FACTORIAL HepG2 Assay for human Nuclear Factor I (NFI) (AID 2282989). The note with it: HepG2 cis-regulatory reporter, NFI response element transcription; actives raise or lower the signal. A digest of the protocol: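 After transient transfection of HepG2 with cis-promoter reporter constructs and 24 h dosing, RNA is reverse-transcribed, amplified, 6-FAM end-labelled and HpaI-digested before capillary analysis. Bidirectional curve fitting against DMSO.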

For assay [6], the target named is Myc proto-oncogene protein (Homo sapiens) (UniProt P01106). In words: ATG_Myc_CIS: Attagene CIS-FACTORIAL HepG2 Assay for human Myelocytomatosis (Myc) Proto-Oncogene Transcription Factor (AID 2282990). The note with it: HepG2, Attagene cis-reporter transcription factor activity; actives raise or lower the signal. The essentials: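 HepG2, transient MRTU transfection (cis promoters, endogenous TFs); 24 h dosing; TriZol RNA → oligo(dT) RT → PCR → 6-FAM primer extension → HpaI cut → CE. Bidirectional fit vs DMSO.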
Myc proto-oncogene protein (Homo sapiens), sequence (P01106 whole entry, looked up): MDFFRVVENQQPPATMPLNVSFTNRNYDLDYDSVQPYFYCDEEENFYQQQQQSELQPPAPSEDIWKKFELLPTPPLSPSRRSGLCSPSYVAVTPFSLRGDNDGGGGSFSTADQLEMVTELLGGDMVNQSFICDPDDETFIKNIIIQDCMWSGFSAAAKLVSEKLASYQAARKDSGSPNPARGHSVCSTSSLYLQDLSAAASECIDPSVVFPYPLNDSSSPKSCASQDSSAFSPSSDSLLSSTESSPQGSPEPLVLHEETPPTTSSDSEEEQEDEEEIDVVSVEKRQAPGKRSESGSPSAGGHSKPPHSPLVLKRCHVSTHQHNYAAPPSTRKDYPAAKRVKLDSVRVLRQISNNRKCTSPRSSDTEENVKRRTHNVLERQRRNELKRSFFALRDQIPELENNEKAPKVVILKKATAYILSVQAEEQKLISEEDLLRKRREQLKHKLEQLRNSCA

Assay [7] in a line: ATG_NRF2_ARE_CIS: Attagene CIS-FACTORIAL HepG2 Assay for human Nuclear Factor Erythroid 2 Related Factor 2 (NFR2) response to Antioxidant Response Elements (ARE) (AID 2282992). To be noted: HepG2 Attagene ARE/NRF2 reporter, transcription factor activity; actives raise or lower the signal. The essentials:
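Using transiently transfected HepG2 cells exposed for 24 h, reporter mRNA levels were determined by RT-PCR with fluorescent primer extension and capillary electrophoresis, analysed for gain or loss of signal against DMSO.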

Assay [8] in a line: ATG_Oct_MLP_CIS: Attagene CIS-FACTORIAL HepG2 Assay for human Octamer-Binding Transcription Factor (Oct) (AID 2282993). The note with it: HepG2 Attagene cis-factorial Oct reporter, mRNA; actives raise or lower the signal. A digest of the protocol: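 Cells of the HepG2 line express promoter-controlled reporter sequences whose mRNA levels, after 24 h treatment, are measured by RT-PCR and capillary electrophoresis. Increases and decreases are scored relative to DMSO.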

The target of assay [9] is Cellular tumor antigen p53 (Homo sapiens) (UniProt P04637). In words: ATG_p53_CIS: Attagene CIS-FACTORIAL HepG2 Assay for human p53 Transcription Factor (AID 2282994). To be noted: HepG2 p53 cis-element reporter, Attagene mRNA; actives raise or lower the signal. The essentials: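 In HepG2 cells, reporter transcription units under cis-regulatory promoters were transiently introduced. Following 24 h treatment, RNA was processed to labelled, digested cDNA fragments read by capillary electrophoresis; fitting was bidirectional versus DMSO.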
Cellular tumor antigen p53 (Homo sapiens), sequence (P04637 whole entry, looked up, the tested form may be a part): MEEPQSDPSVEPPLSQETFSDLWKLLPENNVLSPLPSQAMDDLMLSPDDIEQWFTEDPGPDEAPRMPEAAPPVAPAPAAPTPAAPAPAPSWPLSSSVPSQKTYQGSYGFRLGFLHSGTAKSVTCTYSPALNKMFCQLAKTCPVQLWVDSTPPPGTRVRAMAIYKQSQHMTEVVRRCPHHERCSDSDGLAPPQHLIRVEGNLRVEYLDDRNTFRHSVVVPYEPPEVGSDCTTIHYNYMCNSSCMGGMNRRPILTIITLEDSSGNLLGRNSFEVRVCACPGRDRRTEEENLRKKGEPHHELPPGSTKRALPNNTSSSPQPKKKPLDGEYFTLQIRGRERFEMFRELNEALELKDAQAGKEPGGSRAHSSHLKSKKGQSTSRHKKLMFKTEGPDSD

Assay [10] can be described thus: BSK_3C_uPAR: BioMAP Diversity Plus: 3C Assay for Urokinase-type plasminogen activator receptor (uPAR) Biomarker Activity (AID 2282998). The note with it: BioMAP 3C HUVEC, uPAR biomarker ELISA; actives raise or lower the signal. The essentials:
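Endothelial primary cells of human umbilical vein origin received test chemical; 24 h later uPAR was assayed by ELISA. Fitting was bidirectional, DMSO as negative control.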

The nature of assay [11]: BSK_3C_VCAM1: BioMAP Diversity Plus: 3C Assay for Vascular cell adhesion molecule 1 (VCAM1) Biomarker Activity (AID 2282999). To be noted: BioMAP 3C HUVEC, VCAM1 ELISA, cytokine-stimulated; actives raise or lower the signal. The essentials: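 Activity fitted in both directions relative to DMSO, with ELISA measurement of the surface marker on primary HUVEC (3C) at 24 h post-treatment; parallel SRB staining (0.1% SRB, TCA-fixed, 560 nm) flagged overt cytotoxicity.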
(In general: An ELISA detects its analyte on a solid surface through an enzyme-linked reagent.)

In assay [12] the target is Glucocorticoid receptor (Homo sapiens) (UniProt P04150). As to the kind of experiment: ATG_GR_TRANS: Attagene TRANS-FACTORIAL HepG2 Assay for human Glucocorticoid Receptor (GR) (AID 2282978; active = hit-call score of the fitted dose curve at least 0.9, where 1 is the maximum;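 also: activators score as hits since higher reporter transcript over DMSO is fitted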). To be noted: HepG2 Attagene TRANS GR reporter, mRNA transcription. A digest of the protocol: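 Readout is reporter transcript from a chimeric GR-Gal4 acting on GAL4-UAS in transfected human HepG2 liver cells after 24 h exposure, quantified by RT-PCR and capillary electrophoresis. Activation fitted upward against DMSO.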
Glucocorticoid receptor (Homo sapiens), sequence (P04150 whole entry, looked up, the tested form may be a part): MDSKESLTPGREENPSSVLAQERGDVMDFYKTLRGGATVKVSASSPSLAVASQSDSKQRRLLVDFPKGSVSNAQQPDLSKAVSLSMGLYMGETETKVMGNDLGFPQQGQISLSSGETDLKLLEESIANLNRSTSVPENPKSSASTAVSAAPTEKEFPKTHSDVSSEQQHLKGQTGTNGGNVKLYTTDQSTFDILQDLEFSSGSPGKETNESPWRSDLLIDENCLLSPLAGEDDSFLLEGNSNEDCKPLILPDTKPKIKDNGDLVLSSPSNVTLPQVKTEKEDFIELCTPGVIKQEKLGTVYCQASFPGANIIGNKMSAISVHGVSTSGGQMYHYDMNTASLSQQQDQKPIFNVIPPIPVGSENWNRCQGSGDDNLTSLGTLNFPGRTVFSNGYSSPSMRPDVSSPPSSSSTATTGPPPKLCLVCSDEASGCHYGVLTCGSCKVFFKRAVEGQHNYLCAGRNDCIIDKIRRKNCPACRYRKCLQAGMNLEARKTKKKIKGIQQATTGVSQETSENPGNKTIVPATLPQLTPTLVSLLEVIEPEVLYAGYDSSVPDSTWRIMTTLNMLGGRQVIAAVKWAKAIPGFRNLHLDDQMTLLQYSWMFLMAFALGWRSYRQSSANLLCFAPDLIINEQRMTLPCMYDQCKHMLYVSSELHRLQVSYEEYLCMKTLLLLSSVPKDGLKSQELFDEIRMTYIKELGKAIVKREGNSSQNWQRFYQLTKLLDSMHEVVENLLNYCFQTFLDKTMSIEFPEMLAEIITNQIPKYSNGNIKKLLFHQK

The nature of assay [13]: ATG_NF_kB_CIS: Attagene CIS-FACTORIAL HepG2 Assay for human Nuclear Factor Kappa B (NF-kB) (AID 2282991). To be noted: HepG2 Attagene cis-factorial NF-kB reporter mRNA; actives raise or lower the signal. A digest of the protocol:
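Readout is reporter transcript level, gain or loss versus DMSO, measured 24 h post-dose via RT-PCR, fluorescent labelling and capillary electrophoresis. Human HepG2 liver cells carried transiently transfected CIS reporter constructs reflecting endogenous factors.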

The nature of assay [14]: BSK_3C_TissueFactor: BioMAP Diversity Plus: 3C Assay for Tissue Factor Biomarker Activity (AID 2282997). The note with it: BioMAP 3C HUVEC, tissue factor biomarker readout; actives raise or lower the signal. A digest of the protocol: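 Readout: Tissue Factor ELISA. Cells: human primary umbilical vein endothelium. Time: 24 h after dosing. Analysis: bidirectional fit, DMSO baseline.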

Assay [15] concerns the target Nuclear receptor subfamily 4 group A member 2 (Homo sapiens) (UniProt P43354). As to the kind of experiment: ATG_NURR1_TRANS: Attagene TRANS-FACTORIAL HepG2 Assay for human Nuclear Receptor Related Protein 1 (NURR1) (AID 2282985; active = hit-call score of the fitted dose curve at least 0.9, where 1 is the maximum). To be noted: HepG2 Attagene TRANS reporter, mRNA readout. The essentials: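 Reporter transcript induction, measured by RT-PCR with fluorescent labelling, HpaI digestion and capillary electrophoresis, after 24 hr dosing of human HepG2 cells transiently expressing an exogenous NR-Gal4 fusion with GAL4-UAS-driven reporters; DMSO as baseline.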

A short description of assay [16]: BSK_4H_Eotaxin3: BioMAP Diversity Plus: 4H Assay for Eotaxin 3 Biomarker Activity (AID 2283000).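 Also: CCL26 protein level quantified by ELISA in parallel with SRB cytotoxicity check.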 The note with it: primary human endothelial cells (HUVEC); actives raise or lower the signal. The essentials:
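HUVEC, 24 h post-dose, ELISA for Eotaxin-3/CCL26. Gain or loss of signal fitted bidirectionally vs DMSO baseline.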

The target of assay [17] is Oxysterols receptor LXR-beta (Homo sapiens) (UniProt P55055). As to the kind of experiment: ATG_LXRb_TRANS: Attagene TRANS-FACTORIAL HepG2 Assay for human Liver X Receptor beta (LXRb) (AID 2282981; active = hit-call score of the fitted dose curve at least 0.9, where 1 is the maximum). To be noted: HepG2 Attagene TRANS GAL4-LXRb reporter, mRNA. A digest of the protocol: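 After 24 h chemical treatment of transfected HepG2 cells carrying exogenous NR-Gal4 chimeras, reporter mRNA was quantified by fluorescent RT-PCR and capillary electrophoresis; activity taken as increase over DMSO controls.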
Oxysterols receptor LXR-beta (Homo sapiens), sequence (P55055 whole entry, looked up, the tested form may be a part): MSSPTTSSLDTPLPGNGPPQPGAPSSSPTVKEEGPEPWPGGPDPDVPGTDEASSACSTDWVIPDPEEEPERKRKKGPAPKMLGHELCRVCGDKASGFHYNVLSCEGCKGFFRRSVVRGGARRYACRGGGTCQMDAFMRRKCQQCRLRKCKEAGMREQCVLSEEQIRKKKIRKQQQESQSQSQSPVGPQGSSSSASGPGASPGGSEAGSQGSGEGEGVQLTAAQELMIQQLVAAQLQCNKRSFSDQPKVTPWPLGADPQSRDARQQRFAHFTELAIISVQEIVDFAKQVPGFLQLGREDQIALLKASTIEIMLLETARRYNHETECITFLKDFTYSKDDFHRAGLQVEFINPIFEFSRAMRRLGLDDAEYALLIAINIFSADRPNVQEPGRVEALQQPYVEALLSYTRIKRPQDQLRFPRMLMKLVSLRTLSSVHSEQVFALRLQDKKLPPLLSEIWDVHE

The target of assay [18] is Hepatocyte nuclear factor 4-alpha (Homo sapiens) (UniProt P41235). In words: ATG_HNF4a_TRANS: Attagene TRANS-FACTORIAL HepG2 Assay for human Hepatocyte Nuclear Factor 4 alpha (HNF4a) (AID 2282982; active = hit-call score of the fitted dose curve at least 0.9, where 1 is the maximum). To be noted: HepG2 HNF4a transactivation reporter, mRNA readout. A digest of the protocol:
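Activity of an exogenous HNF4a–Gal4 fusion scored as induced GAL4-UAS reporter transcripts after 24 h chemical exposure of transfected human HepG2 cells. Read-out via RT-PCR with 6-FAM labelling and capillary electrophoresis; rise over DMSO baseline.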

Inconclusive results are not listed. Active and inactive are the calls of the source. The calls were made as follows, unless noted: active = hit-call score of the fitted dose curve at least 0.9, where 1 is the maximum; inactive = score below 0.9.

Among the data in PubChem BioAssay (EPA / NIEHS) are outcome and AC50 values, retold here.

Nuclear respiratory factor 1 (Homo sapiens), sequence (Q16656 whole entry, looked up): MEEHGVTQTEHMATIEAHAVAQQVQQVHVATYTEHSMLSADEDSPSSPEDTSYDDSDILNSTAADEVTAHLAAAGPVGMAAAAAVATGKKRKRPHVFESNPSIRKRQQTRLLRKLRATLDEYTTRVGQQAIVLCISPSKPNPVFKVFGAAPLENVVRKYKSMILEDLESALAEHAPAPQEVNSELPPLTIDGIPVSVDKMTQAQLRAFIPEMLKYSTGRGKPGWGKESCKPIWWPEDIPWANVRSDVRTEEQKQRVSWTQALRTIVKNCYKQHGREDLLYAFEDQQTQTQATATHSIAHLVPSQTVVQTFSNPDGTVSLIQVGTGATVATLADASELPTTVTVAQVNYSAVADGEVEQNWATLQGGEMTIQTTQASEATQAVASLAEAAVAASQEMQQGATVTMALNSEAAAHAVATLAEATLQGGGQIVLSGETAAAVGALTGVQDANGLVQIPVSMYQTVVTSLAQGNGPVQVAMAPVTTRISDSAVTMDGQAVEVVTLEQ
Nuclear receptor subfamily 4 group A member 2 (Homo sapiens), sequence (P43354 whole entry, looked up, the tested form may be a part): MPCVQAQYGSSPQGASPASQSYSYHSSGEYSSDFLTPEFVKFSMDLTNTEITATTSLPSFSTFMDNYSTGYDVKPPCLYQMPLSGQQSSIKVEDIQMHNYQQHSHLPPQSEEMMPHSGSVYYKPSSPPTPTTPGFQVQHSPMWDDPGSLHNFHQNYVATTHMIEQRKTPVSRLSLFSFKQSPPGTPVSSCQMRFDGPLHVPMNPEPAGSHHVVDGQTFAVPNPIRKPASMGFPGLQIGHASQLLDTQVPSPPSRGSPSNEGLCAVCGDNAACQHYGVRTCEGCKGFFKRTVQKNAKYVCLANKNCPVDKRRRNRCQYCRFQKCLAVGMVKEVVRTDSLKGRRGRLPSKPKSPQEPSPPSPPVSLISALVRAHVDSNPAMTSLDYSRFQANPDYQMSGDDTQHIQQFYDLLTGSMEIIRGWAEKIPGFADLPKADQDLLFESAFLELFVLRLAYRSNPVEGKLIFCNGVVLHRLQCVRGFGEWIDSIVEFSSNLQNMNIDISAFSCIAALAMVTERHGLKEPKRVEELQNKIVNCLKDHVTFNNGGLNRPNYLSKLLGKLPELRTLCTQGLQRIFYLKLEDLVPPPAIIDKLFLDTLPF
Hepatocyte nuclear factor 4-alpha (Homo sapiens), sequence (P41235 whole entry, looked up, the tested form may be a part): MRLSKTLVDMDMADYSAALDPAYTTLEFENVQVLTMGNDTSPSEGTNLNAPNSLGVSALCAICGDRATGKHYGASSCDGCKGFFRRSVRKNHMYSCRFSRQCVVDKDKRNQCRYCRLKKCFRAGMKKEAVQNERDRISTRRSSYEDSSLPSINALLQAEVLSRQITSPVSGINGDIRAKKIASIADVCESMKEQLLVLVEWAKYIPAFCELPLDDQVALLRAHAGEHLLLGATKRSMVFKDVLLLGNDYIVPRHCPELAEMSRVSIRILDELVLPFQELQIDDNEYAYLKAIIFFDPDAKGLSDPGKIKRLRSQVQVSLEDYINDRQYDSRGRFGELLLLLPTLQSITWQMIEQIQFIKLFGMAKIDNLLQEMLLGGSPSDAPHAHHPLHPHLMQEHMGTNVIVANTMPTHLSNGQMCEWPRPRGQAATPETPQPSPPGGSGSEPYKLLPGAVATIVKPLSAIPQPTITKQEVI

Consider `CCOS(=O)(=O)OCC`, for which the call in [1], in [2], in assay [3], in assay [4], in assay [5] and in assay [6] was inactive. In addition, the compound was called inactive in [7], in [8], in assay [9], in [10] and in assay [11].
For the compound `COP(N)(=S)OC`, the outcome in assay [12], in assay [2], in [3], in assay [4], in [5] and in assay [6] was inactive. Besides, the compound was called inactive in assay [13], in assay [7], in assay [8], in assay [9], in assay [14] and in [10]. For the same compound, the outcome in assay [11] was inactive.
With `CCOP(=S)(Oc1ccc([N+](=O)[O-])cc1)c1ccccc1` (configuration not stated), the compound was called inactive in assay [1], in assay [15], in assay [3], in [4], in [5] and in assay [6]. Further, the outcome in assay [13], in [8], in [10], in assay [11] and in assay [16] was inactive. Besides, the AC50 (as a rule, the concentration giving half of the maximal activity seen) in assay [7] is 7.75 µM (active).
Consider `O=[N+]([O-])c1ccccc1`, for which the result in assay [17], in [1], in assay [3], in assay [4], in [5] and in [6] was inactive. The compound was classed as inactive in assay [13], in assay [7], in assay [8], in assay [9], in assay [10] and in assay [11]. In addition, the outcome in [16] was inactive.
On to `O=P(OCC(Br)CBr)(OCC(Br)CBr)OCC(Br)CBr` (configuration not stated), for which the compound was called inactive in assay [1], in assay [3], in assay [5], in assay [6], in [13] and in assay [8]. Moreover, the outcome in [9] was inactive. For the same compound, the half-maximal activity concentration (AC50) in assay [4] is 18.6 µM (active); in assay [7] it was 23.4 µM (active); in assay [10] it was 17.4 µM (active); in [11], 17.4 µM (active).
For `CCC1(c2ccccc2)C(=O)N=C(O)NC1=O` (configuration not stated), the outcome in [18], in assay [1], in assay [3], in assay [4], in assay [5] and in [6] was inactive. Also, the result in assay [13], in [7], in assay [8], in [9], in assay [10] and in assay [11] was inactive.
